The experiment concerns the target Genome polyprotein (Dengue virus type 2 (strain 16681-PDK53)) (UniProt P29991). As to the kind of experiment: Dengue-2 NS5 methyltransferase inhibitors, primary screen, biochemical, confirmation dose response (AID 588689). The conditions noted are these: Dengue-2 NS5 methyltransferase capping enzyme assay, at 25 µM, stronger effect = higher value.
Where [1] appears, read: measured here: pilot screen replicate inhibition.

Screen size: about 340,000 compounds; about 1,000 (0.29%) were called active. Rule as the data show it: inconclusive = inhibition above about 29% without an active follow-up result; inactive = below that. The list is a sample of the results. Measured potencies and affinities stand elsewhere.

Consider `CCCCOc1ccc(-c2cnc3ccccc3n2)cc1`, for which the inhibition is 1.6% (inactive).
On the same count and under the same terms, the figure for `Cc1cc(N2CCC(C(=O)NCC3CC3)CC2)nc(-c2ccccc2)n1` is -10.6% (inactive); for `COC(=O)N(C)C[C@H]1OCc2cnnn2CCCC(=O)N([C@@H](C)CO)C[C@@H]1C` it is 0% (inactive).
As to `CC1=NOC(=O)/C1=C\c1ccc(-c2cccc(Cl)c2)o1`, the inhibition was 6.14% (inactive).
As for `CC1=NOC(=O)/C1=C/c1ccc(-c2ccc(Cl)cc2)o1`, the inhibition is 19% (inactive).
For the molecule `CC1=NOC(=O)/C1=C\c1ccc(-c2ccc(Br)cc2)o1`, the inhibition was 24.5% (inactive).
Still for that read-out and setting: the result for `CC1=NOC(=O)/C1=C\c1ccc(-c2ccccc2Br)o1` reads 3.96% (inactive); that for `CC1(C)OC(=O)C(=Cc2ccc(-c3ccc(Cl)c(C(=O)O)c3)o2)C(=O)O1`, -35.6% (inactive).
For `CC(C)N1C(=O)S/C(=C\c2ccc(-c3ccc(Cl)c(C(=O)O)c3)o2)C1=O`, the inhibition was 9.54% (inactive).
`CC(=O)N(c1ccccc1)c1nc2ccccc2s1`: the inhibition was -3.1% (inactive).
The same measure, in the same setting: the figure for `O=C(CNCc1ccccc1Cl)Nc1ccc(C(=O)N2CCCCC2)cc1` is -14.1% (inactive); for `CNC(=O)c1ccsc1NC(=O)CS(=O)(=O)c1ccc(F)cc1` it is -0.55% (inactive); for `CCN1CCN(CCCN(Cc2ccco2)C(=S)Nc2cccc(Cl)c2C)CC1` it is 5.26% (inactive).
For the molecule `Nc1cc(=O)[nH]c(SCC(=O)Nc2cccnc2Cl)n1`, the inhibition was 11.6% (inactive).
As to `COc1ccc(-n2c(C)cc(/C=C3\C(=O)NN(c4ccccc4)C3=O)c2C)cc1`, the inhibition is 3.87% (inactive).
Same read-out and setting: the result for `COc1cccc(/C=C2\CCc3ccccc3C2=O)c1` reads 1.96% (inactive); that for `Cc1cc(/C=C2\C(=O)NN(c3ccccc3)C2=O)c(C)n1-c1ccccc1O`, 2.89% (inactive); that for `COc1cc(C=C2C(=O)c3ccccc3C2=O)cc(OC)c1`, 18% (inactive).
On the same count and under the same terms, the result for `COc1cc(/C=C2/C(=O)NN(c3ccccc3)C2=O)cc(Br)c1O` reads -40.3% (inactive).
On the same count and under the same terms, the figure for `N#C/C(=C\c1cccc(OC(=O)c2cccs2)c1)C(N)=O` is -25% (inactive); for `O=C1NN(c2ccc(Br)cc2)C(=O)/C1=C\c1ccc(O)cc1O` it is -25.4% (inactive); for `O=C1OC(c2ccccc2)=N/C1=C/c1cccc(OC(=O)c2cccs2)c1` it is 6.35% (inactive).
As to `COc1cccc(/C=C2/NC(=O)N(CC(=O)Nc3ccc(C)cc3)C2=O)c1OCc1cccc(C(=O)O)c1`, the inhibition was -3.96% (inactive).
Consider `Cc1ccc2nc(-c3ccccc3)cc(C(=O)N3CCc4ccccc4C3)c2c1`, for which the inhibition was -5.47% (inactive).
For `NC(N)=N/N=C/c1ccc(OCc2ccccc2Cl)cc1`, the inhibition is -0.7% (inactive).
Still for that read-out and setting: the result for `Cc1ccc(-c2nc3c(c(=O)c4ccccc4n3C)c(=O)n2-c2ccc(F)cc2)cc1` reads 0.78% (inactive); that for `CCc1ccc(C(=O)C(C)OC(=O)c2nc3nc(C)cc(C)n3n2)cc1` (stereo not given), -7.33% (inactive); that for `C#CCOc1ccc(/C=C2/C(=O)NN(c3ccc(F)cc3)C2=O)cc1OC`, 14.3% (inactive).
On to `COc1cc(/C=C2/C(=O)NN(c3ccc(F)cc3)C2=O)cc(Cl)c1O`, for which the inhibition was -28% (inactive).
Still for that read-out and setting: the result for `O=C1NN(c2ccccc2)C(=O)/C1=C\c1ccccc1` reads 8.92% (inactive); that for `O=C1NN(c2ccccc2)C(=O)C1=Cc1ccccc1`, 25.9% (inactive); that for `COc1ccc2oc(C(=O)OCC(=O)N(C)C3CCS(=O)(=O)C3)c(C)c2c1` (stereo not given), -8.65% (inactive).
Same read-out and setting: the figure for `O=C(CNC(=O)c1ccc(F)cc1)N/N=C/c1cn[nH]c1-c1ccccc1` is -12.6% (inactive); for `CN(CC(=O)Nc1ccc(F)cc1)C(=O)CSc1nncs1` it is -2.59% (inactive).
The same measure, in the same setting: the result for `CCCCC(=O)Nc1nnc(-c2ccco2)o1` reads 1.48% (inactive); that for `CCNS(=O)(=O)c1ccc(NC(=O)Nc2ccc3c(c2)OCO3)cc1`, -8.45% (inactive); that for `Cc1c(F)cccc1NS(=O)(=O)c1ccc2c(c1)c(C)cc(=O)n2C`, -4.58% (inactive).
As for `NC(=O)C1CCN(C2=C(NS(=O)(=O)c3ccccc3)C(=O)c3ccccc3C2=O)CC1`, the inhibition was 0.77% (inactive).
Same read-out and setting: the figure for `NC(=O)C1CCN(C2=C(NS(=O)(=O)c3ccc(Cl)cc3)C(=O)c3ccccc3C2=O)CC1` is 7.95% (inactive).
In the case of `O=C1C(Cl)=C(NCCCN2CCOCC2)C(=O)c2ccccc21`, the inhibition was 17% (inactive).
Still for that read-out and setting: the figure for `CN1CCN(C2=C(NS(=O)(=O)c3ccccc3)C(=O)c3ccccc3C2=O)CC1` is 7.03% (inactive); for `O=C1C(Cl)=C(NCCN2CCOCC2)C(=O)c2ccccc21` it is 4.52% (inactive); for `O=C1C(Cl)=C(N2CCN(c3ccccc3[N+](=O)[O-])CC2)C(=O)c2ccccc21` it is 3.21% (inactive).
On the same count and under the same terms, the result for `Cc1ccc(C=NNc2ccc([N+](=O)[O-])cn2)cc1` reads -5.44% (inactive); that for `O=S(=O)(c1cc(Cl)ccc1Cl)N1CC2CCCN2c2ccc(C(F)(F)F)cc21` (stereo not given), -10.5% (inactive).
As to `Cc1ccc2cc(CCNC(=O)c3cccc([N+](=O)[O-])c3)c(=O)[nH]c2c1C`, the inhibition is 2.58% (inactive).
On the same count and under the same terms, the figure for `CCCn1c(=O)c2ccccc2n2c(SCC(=O)c3ccc(CC)cc3)nnc12` is -1.12% (inactive).
`Cc1cc(CN2CCCC(CNC(=O)c3ccc(F)cc3)C2)cc(C)c1O` (stereo not given): the inhibition was -7.66% (inactive).
On the same count and under the same terms, the figure for `Cc1cc(N2C(=O)C(O)=C(C(=O)c3cc4ccccc4o3)C2c2cccc(Br)c2)no1` (stereo not given) is 5.32% (inactive); for `CCCOc1ccc(C2C(C(=O)c3cc4ccccc4o3)=C(O)C(=O)N2c2cc(C)on2)cc1` (stereo not given) it is 27.6% (inactive).
Take `CCCOc1ccc(/C(O)=C2\C(=O)C(=O)N(c3ccccn3)C2c2ccccc2F)cc1C` (stereo not given): the inhibition is 22.2% (inactive).
In the case of `COc1ccc(C2C(C(C)=O)=C(O)C(=O)N2c2ccccn2)cc1` (stereo not given), the inhibition was 0.65% (inactive).
Same read-out and setting: the result for `C=CCOc1cccc(C2C(C(=O)c3ccc(C)o3)=C(O)C(=O)N2CCN(C)C)c1` (stereo not given) reads -3.18% (inactive); that for `C=CCOc1cccc(C2C(C(=O)c3ccc(C)o3)=C(O)C(=O)N2Cc2ccncc2)c1` (stereo not given), -1.6% (inactive).
With `CCCOc1ccc(C2C(C(=O)c3cc4ccccc4o3)=C(O)C(=O)N2c2cc(C)on2)cc1OC` (stereo not given), the inhibition was -3.55% (inactive).
As to `COc1cccc(C2C(C(=O)c3cc4ccccc4o3)=C(O)C(=O)N2c2cc(C)on2)c1` (stereo not given), the inhibition is 11.6% (inactive).
As for `COc1cc(C2CC(=O)Oc3cc(O)ccc32)cc(OC)c1OC` (stereo not given), the inhibition is 1.65% (inactive). Under setting [1], the inhibition worked out at 3.63%.
On to `C=CCN1CCN(C(c2cc(OC)ccc2OC)c2nnnn2CC2CCCO2)CC1` (stereo not given), for which the inhibition was 1.37% (inactive).
Take `COc1ccc(-c2ccc(=O)n(Cc3ccccc3)n2)cc1`: the inhibition is -0.78% (inactive).
On the same count and under the same terms, the figure for `C=CCn1c(CC(C)(C)C)nc2ccccc21` is -5.1% (inactive); for `Cc1ccc(S(=O)(=O)N2CCCN(C(=O)c3ccc(-n4nccc4C)cc3)CC2)cc1` it is -5.13% (inactive).
On the same count and under the same terms, the figure for `CCOC(=O)C1CCCN(C(=O)/C(=C/c2ccco2)NC(=O)c2ccccc2)C1` (stereo not given) is -14.3% (inactive); for `CC[n+]1c(/C=C(\C)OC)sc2ccccc21` it is 2.92% (inactive).
On to `O=C(COC(=O)/C=C/c1ccccc1Cl)NC(=O)NC1CCCC1`, for which the inhibition was -7.24% (inactive).
Take `COCCNC(=O)CN1C(=O)CSc2ccc(S(=O)(=O)N3CCOCC3)cc21`: the inhibition is 0.89% (inactive).
Same read-out and setting: the figure for `COc1ccc(C(=O)N2CCN(c3ccc(NC(=O)c4ccco4)cc3)CC2)cc1` is 0% (inactive).
Take `CC1(C)CC(=O)c2c(O)cc(O)cc2O1`: the inhibition was -4.17% (inactive).
Same read-out and setting: the result for `COc1cc(O)c2c(c1)OC(C)(C)CC2=O` reads -2.94% (inactive).
On to `N#CCCN(C(=O)COC(=O)CNS(=O)(=O)c1ccc2ccccc2c1)c1ccccc1`, for which the inhibition is 1.1% (inactive).
For `N#CCc1ccc(NC(=O)Cn2c(=O)oc3ccccc32)cc1`, the inhibition is -3.26% (inactive). For the same molecule, the inhibition under setting [1] is -4.87%.
As for `COc1ccc(S(=O)(=O)N2CCCC2)c(Cl)c1Cl`, the inhibition was -8.19% (inactive).
As to `COc1ccc(-c2cc(C(=O)Nc3sc4c(c3C#N)CCCC4)c3ccccc3n2)cc1OC`, the inhibition is -4.06% (inactive).
On the same count and under the same terms, the figure for `CCC(C)(C)C1CCc2c(sc(NC(=O)c3ccoc3C)c2C(N)=O)C1` (stereo not given) is -3.22% (inactive); for `N#Cc1c(NC(=O)C2CC=CCC2C(=O)O)sc2c1CCCCCC2` (stereo not given) it is 5.78% (inactive).
On the same count and under the same terms, the result for `CC1CCc2c(sc(NC(=O)c3ccccc3C(=O)O)c2C#N)C1` (stereo not given) reads -0.74% (inactive).
On the same count and under the same terms, the figure for `CCC1CCc2c(sc(NC(=O)C3CC=CCC3C(=O)O)c2C#N)C1` (stereo not given) is 27.5% (inactive); for `COc1ccc(OC)c(-c2cc(C(=O)Nc3sc4c(c3C#N)CCC(C)C4)c3ccccc3n2)c1` (stereo not given) it is -5.61% (inactive).
Consider `CCOc1ccc(-c2cccc(NC(=O)COc3ccc(Cl)cc3)c2)nn1`, for which the inhibition was -5.43% (inactive).
Still for that read-out and setting: the result for `COc1ccc(/C=C/C(=O)c2cc(Br)ccc2O)cc1OC` reads 0.78% (inactive); that for `Cc1cccc(-n2nnnc2SCC(=O)Nc2cccc(S(N)(=O)=O)c2)c1`, 0% (inactive); that for `Cc1ccc(NC(=S)NCC2CCCO2)cc1` (stereo not given), -18% (inactive).
For the molecule `C[C@H](CO)N1C[C@H](C)[C@@H](CN(C)Cc2ccc(C(=O)O)cc2)Oc2c(NS(=O)(=O)c3cccs3)cccc2C1=O`, the inhibition is 2.31% (inactive). Also, under setting [1], the inhibition is -3.33%.
Turning to `CC1(C)CC(=O)C(C#N)=C(NCCCO)C1`, the inhibition is -3.49% (inactive).
Still for that read-out and setting: the figure for `CC(C)=NNC1=NC(C)(C)Cc2ccccc21` is 3.83% (inactive).
With `O=C1NC(=O)/C(=C/c2ccccc2Cl)N1`, the inhibition was -5.96% (inactive).
The same measure, in the same setting: the figure for `C=CCOC(=O)C(=O)/C=C/c1csc2ccccc12` is 23.7% (inactive); for `O=C1NC(=S)NC1=Cc1ccc(Cl)cc1Cl` it is -0.78% (inactive).
For `O=C1Nc2ccccc2/C1=C/c1ccccc1Cl`, the inhibition is -2.65% (inactive).
Same read-out and setting: the figure for `O=Cc1c(Cl)cccc1Cl` is 0% (inactive).
The same measure, in the same setting: the result for `O=C1NC(=S)NC(=O)C1=Cc1ccccc1C(=O)O` reads 1.94% (inactive); that for `C/C=C/C=C\C(=O)Nc1cccc(C2=NOC3(C2)C[C@H](C(N)=O)N(C(=O)/C=C/C)C3)c1` (stereo not given in full), -9.17% (inactive).
On the same count and under the same terms, the result for `CCOC(=O)c1c(S(=O)(=O)N(C)C2CCCCC2)c(C)n(C)c1C` reads -7.99% (inactive).

The record behind these values is PubChem BioAssay AID588689 (Southern Research Specialized Biocontainment Screening …, 2011).
